Common to all, as to assay: DAPPL (digital affinity profiling via proximity ligation, sequencing); 10 mM Tris-HCl pH 7.5, 50 mM NaCl, 1 mM DTT, 4% glycerol, room temperature, 30 min; GST-TFs on glutathione beads, 16-mer random dsDNA library, 0.1% formaldehyde crosslink after washing; high values mean tight binding
Details in all cases: protein: recombinant; tags: N-terminal GST; dsDNA, one strand shown

The target in test [1] is T1, FLI1 (Homo sapiens, UniProt Q01543 1-452).
T1 sequence: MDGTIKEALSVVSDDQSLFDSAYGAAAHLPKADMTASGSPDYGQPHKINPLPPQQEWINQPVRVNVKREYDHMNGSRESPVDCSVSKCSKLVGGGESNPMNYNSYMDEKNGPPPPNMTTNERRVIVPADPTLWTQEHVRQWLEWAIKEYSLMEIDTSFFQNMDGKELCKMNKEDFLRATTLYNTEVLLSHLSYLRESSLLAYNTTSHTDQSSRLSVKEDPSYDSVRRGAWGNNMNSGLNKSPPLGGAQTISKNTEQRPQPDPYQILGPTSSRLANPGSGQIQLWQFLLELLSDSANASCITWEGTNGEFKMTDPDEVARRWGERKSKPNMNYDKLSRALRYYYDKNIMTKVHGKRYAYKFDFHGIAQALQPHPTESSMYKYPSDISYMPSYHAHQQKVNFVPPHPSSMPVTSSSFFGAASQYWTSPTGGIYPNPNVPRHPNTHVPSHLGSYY
In short, it runs like this: (§1)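 After expression in yeast as GST fusions, human transcription factors were bound to glutathione beads, DNA-barcoded and mixed with a tag-only sample. The pools were incubated with 200 nmole of a 16-mer random double-stranded DNA library in Tris/NaCl/DTT/glycerol buffer (30 min, room temperature), washed and crosslinked with 0.1% formaldehyde. Proximity ligation with BsaI/T4 ligase ran for 1 h at 37 °C, before PCR amplification and sequencing on an Illumina NextSeq500. Binding signal is a hexamer's read frequency for a factor divided by its frequency for the tag-only sample.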

Test [2] has as its target T2, ELK1 (Homo sapiens, UniProt P19419 1-428).
T2 sequence: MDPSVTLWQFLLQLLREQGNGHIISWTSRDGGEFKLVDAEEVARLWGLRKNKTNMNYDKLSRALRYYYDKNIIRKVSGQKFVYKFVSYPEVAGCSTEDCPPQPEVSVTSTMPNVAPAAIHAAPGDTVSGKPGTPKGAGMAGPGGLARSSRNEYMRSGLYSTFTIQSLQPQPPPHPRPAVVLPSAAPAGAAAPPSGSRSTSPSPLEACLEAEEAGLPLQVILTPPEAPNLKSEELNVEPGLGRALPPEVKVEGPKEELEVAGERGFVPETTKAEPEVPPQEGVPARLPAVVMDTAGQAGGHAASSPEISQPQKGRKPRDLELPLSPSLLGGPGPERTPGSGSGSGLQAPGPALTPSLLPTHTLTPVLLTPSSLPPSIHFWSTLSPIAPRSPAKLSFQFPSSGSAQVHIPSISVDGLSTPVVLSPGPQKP
In short, it runs like this:
as §1

The target of test [3] is T3, GABPA (Homo sapiens, UniProt Q06546 1-454).
T3 sequence: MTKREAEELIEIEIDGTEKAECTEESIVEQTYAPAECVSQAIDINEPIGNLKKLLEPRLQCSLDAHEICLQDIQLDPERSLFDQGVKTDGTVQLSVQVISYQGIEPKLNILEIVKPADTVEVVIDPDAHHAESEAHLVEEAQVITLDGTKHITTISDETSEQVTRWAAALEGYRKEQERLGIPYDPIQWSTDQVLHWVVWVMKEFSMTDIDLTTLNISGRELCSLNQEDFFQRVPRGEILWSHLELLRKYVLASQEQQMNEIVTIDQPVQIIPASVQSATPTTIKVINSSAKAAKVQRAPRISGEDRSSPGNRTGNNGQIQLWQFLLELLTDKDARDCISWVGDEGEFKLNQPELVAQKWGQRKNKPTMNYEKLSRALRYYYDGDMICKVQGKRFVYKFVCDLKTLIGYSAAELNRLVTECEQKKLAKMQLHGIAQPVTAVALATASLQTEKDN
In short, it runs like this:
as §1

Test [4] deals with ELF1 (Homo sapiens, UniProt P32519 1-619). The gist of the method: as §1
Test [5] addresses T4, EHF (Homo sapiens, UniProt Q9NZC4 1-300).
T4 sequence: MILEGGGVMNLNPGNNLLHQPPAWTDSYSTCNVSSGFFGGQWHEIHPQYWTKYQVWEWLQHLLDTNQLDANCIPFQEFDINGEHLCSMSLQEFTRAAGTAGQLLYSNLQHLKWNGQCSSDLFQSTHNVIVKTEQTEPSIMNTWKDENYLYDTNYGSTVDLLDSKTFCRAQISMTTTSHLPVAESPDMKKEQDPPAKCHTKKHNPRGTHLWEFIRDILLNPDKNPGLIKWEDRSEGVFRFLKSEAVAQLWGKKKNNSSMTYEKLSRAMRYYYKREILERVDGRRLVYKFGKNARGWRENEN
The gist of the method:
as §1

In test [6] the target is T5, FEV (Homo sapiens, UniProt Q99581 1-238).
T5 sequence: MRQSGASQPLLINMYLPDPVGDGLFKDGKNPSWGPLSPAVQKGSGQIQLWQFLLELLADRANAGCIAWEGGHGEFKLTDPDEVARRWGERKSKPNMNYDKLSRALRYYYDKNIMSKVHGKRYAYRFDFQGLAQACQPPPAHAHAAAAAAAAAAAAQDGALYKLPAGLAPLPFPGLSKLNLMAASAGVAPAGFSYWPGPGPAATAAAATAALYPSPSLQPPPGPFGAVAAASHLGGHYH
In short, it runs like this:
as §1

The target of test [7] is ETV5 (Homo sapiens, UniProt P41161 1-510). In short, it runs like this: as §1
The target of test [8] is T6, SPIC (Homo sapiens, UniProt Q8N5J4 1-248).
T6 sequence: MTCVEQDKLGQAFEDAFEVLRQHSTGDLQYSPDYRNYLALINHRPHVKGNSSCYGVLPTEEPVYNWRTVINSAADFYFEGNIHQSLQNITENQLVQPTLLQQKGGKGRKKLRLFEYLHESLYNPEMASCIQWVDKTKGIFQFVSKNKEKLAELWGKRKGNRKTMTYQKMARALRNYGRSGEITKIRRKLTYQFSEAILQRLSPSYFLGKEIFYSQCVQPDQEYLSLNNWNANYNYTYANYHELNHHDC
The gist of the method: as §1

The target of test [9] is ELF4 (Homo sapiens, UniProt Q99607 1-663). In short, it runs like this: as §1
The target in test [10] is ETV1 (Homo sapiens, UniProt P50549 1-477). The gist of the method: as §1
Test [11] concerns the target T7, ERF (Homo sapiens, UniProt P50548 1-548).
T7 sequence: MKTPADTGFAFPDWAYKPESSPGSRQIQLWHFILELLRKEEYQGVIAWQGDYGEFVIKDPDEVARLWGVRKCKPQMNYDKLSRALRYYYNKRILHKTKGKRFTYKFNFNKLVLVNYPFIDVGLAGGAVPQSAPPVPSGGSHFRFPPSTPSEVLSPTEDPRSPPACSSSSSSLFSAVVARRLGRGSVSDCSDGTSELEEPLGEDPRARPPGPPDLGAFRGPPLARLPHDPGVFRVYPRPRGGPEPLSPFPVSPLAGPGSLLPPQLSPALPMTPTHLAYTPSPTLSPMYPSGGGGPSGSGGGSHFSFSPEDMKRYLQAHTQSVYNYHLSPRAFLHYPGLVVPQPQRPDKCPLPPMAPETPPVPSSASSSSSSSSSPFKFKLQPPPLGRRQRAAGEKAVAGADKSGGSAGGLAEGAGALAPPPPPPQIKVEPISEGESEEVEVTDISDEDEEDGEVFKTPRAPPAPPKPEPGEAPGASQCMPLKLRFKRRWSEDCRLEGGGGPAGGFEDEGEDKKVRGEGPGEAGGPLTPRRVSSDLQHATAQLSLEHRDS
In short, it runs like this: as §1

Test [12] concerns the target T8, ETV3L (Homo sapiens, UniProt Q6ZN32 1-361).
T8 sequence: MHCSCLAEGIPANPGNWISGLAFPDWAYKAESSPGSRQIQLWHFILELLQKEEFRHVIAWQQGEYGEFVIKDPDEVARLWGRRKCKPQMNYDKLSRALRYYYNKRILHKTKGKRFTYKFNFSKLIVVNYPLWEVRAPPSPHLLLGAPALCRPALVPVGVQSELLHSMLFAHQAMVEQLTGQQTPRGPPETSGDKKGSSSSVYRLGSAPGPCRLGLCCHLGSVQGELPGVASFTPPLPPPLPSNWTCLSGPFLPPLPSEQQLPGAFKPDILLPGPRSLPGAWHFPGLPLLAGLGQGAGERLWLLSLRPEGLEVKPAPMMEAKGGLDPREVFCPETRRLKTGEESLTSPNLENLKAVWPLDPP
The gist of the method: as §1

Test [13] has as its target T9, ETS2 (Homo sapiens, UniProt P15036 1-469).
T9 sequence: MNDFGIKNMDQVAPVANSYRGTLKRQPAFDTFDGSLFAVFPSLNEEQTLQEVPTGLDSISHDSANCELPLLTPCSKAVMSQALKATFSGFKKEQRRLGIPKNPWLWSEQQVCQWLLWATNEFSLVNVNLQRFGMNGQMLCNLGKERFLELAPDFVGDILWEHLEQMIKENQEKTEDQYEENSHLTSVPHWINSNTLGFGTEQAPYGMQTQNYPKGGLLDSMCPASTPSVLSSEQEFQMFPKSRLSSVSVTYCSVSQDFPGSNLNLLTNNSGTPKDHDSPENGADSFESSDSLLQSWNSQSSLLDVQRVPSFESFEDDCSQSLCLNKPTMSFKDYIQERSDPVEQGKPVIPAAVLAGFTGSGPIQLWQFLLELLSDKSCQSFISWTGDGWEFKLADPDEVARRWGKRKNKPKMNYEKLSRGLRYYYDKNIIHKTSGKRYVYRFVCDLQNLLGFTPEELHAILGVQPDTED
The gist of the method:
as §1

Test [14] has as its target T10, ELF5 (Homo sapiens, UniProt Q9UKW6-2 1-255).
T10 sequence: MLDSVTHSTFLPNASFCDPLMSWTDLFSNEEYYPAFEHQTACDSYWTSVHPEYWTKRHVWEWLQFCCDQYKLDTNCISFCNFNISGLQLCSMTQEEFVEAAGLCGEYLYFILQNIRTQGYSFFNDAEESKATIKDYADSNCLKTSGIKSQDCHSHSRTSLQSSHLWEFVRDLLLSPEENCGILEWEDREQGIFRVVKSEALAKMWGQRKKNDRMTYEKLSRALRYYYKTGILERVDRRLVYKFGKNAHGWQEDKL
The gist of the method: as §1

The target in test [15] is T11, ETV3 (Homo sapiens, UniProt P41162-2 1-143).
T11 sequence: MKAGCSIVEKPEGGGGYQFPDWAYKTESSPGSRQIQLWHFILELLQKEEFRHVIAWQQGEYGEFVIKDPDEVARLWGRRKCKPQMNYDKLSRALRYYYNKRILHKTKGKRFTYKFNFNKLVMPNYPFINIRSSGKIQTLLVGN
In short, it runs like this:
as §1

Test [16] concerns the target ETV6 (Homo sapiens, UniProt P41212 1-452). The gist of the method:
as §1

Chain of ELF4 (Q99607 whole entry): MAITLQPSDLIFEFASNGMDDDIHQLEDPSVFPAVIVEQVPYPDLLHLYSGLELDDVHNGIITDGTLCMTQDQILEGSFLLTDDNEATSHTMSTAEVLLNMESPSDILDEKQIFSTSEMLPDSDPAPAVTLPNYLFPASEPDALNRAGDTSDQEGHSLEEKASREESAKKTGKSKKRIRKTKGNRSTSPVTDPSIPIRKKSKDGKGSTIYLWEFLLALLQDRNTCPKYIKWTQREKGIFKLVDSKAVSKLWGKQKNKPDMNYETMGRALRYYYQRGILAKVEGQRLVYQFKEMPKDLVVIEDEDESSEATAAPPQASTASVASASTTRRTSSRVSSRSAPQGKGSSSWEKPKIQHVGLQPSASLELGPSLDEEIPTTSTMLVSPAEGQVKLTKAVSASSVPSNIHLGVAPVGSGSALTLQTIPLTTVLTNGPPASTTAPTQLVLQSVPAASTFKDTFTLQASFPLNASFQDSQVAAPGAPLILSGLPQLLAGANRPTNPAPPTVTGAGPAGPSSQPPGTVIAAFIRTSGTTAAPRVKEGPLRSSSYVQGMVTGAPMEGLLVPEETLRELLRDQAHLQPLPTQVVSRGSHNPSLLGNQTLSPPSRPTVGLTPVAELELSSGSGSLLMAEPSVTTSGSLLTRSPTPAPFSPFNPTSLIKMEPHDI
Chain of ETV5 (P41161 whole entry): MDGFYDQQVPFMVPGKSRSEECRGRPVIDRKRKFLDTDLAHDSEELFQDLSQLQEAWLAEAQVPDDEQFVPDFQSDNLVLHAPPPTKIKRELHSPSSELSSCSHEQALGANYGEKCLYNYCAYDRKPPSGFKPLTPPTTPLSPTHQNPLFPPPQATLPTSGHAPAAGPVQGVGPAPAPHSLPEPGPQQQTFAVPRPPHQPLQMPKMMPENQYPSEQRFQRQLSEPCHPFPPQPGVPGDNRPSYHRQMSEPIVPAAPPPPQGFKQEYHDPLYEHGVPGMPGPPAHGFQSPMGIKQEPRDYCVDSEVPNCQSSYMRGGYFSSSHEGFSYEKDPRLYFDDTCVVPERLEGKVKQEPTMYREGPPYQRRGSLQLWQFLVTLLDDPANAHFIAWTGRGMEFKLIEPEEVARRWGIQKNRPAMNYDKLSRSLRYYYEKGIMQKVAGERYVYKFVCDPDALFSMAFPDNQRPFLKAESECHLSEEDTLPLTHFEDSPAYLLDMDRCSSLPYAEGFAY
Chain of ETV1 (P50549 whole entry): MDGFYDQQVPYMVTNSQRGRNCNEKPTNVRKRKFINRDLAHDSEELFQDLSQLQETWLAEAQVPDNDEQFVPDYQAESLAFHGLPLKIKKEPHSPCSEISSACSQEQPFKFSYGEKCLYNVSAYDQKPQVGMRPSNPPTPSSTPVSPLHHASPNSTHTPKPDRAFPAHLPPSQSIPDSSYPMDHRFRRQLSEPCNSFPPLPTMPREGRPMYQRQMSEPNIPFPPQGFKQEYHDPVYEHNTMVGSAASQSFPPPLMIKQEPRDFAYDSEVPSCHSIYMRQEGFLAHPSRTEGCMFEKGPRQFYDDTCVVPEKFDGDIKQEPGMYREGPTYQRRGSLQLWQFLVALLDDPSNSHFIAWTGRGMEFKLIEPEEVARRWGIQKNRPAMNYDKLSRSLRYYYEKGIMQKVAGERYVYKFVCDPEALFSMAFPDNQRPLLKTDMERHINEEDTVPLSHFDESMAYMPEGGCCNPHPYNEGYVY
Chain of ETV6 (P41212 whole entry): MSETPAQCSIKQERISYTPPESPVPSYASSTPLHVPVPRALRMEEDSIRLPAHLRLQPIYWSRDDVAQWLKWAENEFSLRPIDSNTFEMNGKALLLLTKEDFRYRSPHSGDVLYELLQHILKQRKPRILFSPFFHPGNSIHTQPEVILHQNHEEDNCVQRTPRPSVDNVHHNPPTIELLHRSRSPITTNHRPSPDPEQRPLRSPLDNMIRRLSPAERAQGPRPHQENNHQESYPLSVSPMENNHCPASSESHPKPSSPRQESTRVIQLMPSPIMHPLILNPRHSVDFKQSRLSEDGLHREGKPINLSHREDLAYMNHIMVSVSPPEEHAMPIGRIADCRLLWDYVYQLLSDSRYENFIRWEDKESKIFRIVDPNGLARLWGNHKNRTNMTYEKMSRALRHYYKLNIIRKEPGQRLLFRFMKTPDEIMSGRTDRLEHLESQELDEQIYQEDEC
Chain of ELF1 (P32519 whole entry): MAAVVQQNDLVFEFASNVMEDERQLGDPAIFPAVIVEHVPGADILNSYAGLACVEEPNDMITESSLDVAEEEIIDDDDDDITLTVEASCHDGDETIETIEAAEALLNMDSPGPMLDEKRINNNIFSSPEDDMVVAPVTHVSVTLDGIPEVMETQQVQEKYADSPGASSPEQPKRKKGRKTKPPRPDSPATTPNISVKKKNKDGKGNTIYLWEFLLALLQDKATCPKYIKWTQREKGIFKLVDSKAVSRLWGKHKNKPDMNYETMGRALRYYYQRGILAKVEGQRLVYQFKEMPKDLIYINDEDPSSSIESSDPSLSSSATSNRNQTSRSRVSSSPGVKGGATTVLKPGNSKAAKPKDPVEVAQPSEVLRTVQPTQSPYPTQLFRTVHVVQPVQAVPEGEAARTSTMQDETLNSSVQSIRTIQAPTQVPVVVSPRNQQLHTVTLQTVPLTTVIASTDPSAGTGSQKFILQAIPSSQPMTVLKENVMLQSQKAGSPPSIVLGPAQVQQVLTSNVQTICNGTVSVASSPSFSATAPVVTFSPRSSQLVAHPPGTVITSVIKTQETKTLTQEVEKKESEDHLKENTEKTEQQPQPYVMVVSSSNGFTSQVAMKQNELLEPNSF

AAGGCA: the binding signal in test [1] was 1.02 fold enrichment (6-mer frequency, TF over GST control); in test [2] it was 1.05 fold enrichment (6-mer frequency, TF over GST control); in test [3] it was 1.03 fold enrichment (6-mer frequency, TF over GST control); in [4], 1 fold enrichment (6-mer frequency, TF over GST control); in test [5], 1.09 fold enrichment (6-mer frequency, TF over GST control); in test [6] it was 1.07 fold enrichment (6-mer frequency, TF over GST control). In addition, the binding signal is 1 fold enrichment (6-mer frequency, TF over GST control) in test [7]; 1.01 fold enrichment (6-mer frequency, TF over GST control) in [8]; 1.03 fold enrichment (6-mer frequency, TF over GST control) in test [9]; 1.1 fold enrichment (6-mer frequency, TF over GST control) in test [10]; 1.04 fold enrichment (6-mer frequency, TF over GST control) in [11]; 1.04 fold enrichment (6-mer frequency, TF over GST control) in test [12]. Further, the binding signal is 1.08 fold enrichment (6-mer frequency, TF over GST control) in test [13]; 1.05 fold enrichment (6-mer frequency, TF over GST control) in [14]; 1.07 fold enrichment (6-mer frequency, TF over GST control) in test [15]; 1.03 fold enrichment (6-mer frequency, TF over GST control) in [16].

The record behind these values is article PMC7862700, “An all-to-all approach to the identification of sequence-specific readers for epigenetic DNA modifications on cytosine”.
